Screens (PubChem BioAssay)
The list is not random: actives were taken first. Their share in the collection is about 19%.
HT1080NT lethal = qHTS for induction of synthetic lethality in tumor cells producing 2HG: qHTS for the HT-1080-NT fibrosarcoma cell line | HT-1080-NT fibrosarcoma viability, CellTiter-Glo ATP luminescence, 48 h | Potency, µM (series often up to 46.1 µM), inactives show top-dose activity, negative = less viability, usual class: cytotoxic | actives 1.6% (n = 360,000) | AID 686970, 2013;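 note: NT is the 2HG producing partner of a matched IDH1 knockdown line; potency is the fitted concentration of half-maximal effect; 0% = DMSO-treated cells and -100% = media-only wells without cells; nearly all actives have a fitted effect of over 55% in size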
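Viability of the 2HG-overproducing fibrosarcoma line after 48 hours of compound exposure at 37 degrees C was determined by luminescence with CellTiter-Glo, and concentration-effect curves were then fitted and categorized.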
TDP1 cell noCPT = qHTS for Inhibitors of human tyrosyl-DNA phosphodiesterase 1 (TDP1): qHTS in cells in absence of CPT; DT40 Tdp1-/- hTDP1 cells, no CPT, ATP luminescence, 48 h; Potency, µM (series often up to 46.2 µM), without a hit: at the top dose activity change, negative = growth inhibition, actives largely listed as inhibitors; actives 15% (n = 420,000); note: potency is the fitted concentration of half-maximal effect; nearly all actives have a fitted effect of over 55% in size
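No-CPT arm: Tdp1-/-;hTDP1 DT40 cells (400/well) plus compounds, incubated ≥48 hr at 37 °C. Readout CellTiter-Glo luminescence.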
DT40 TDP1 CPT = qHTS for Inhibitors of human tyrosyl-DNA phosphodiesterase 1 (TDP1): qHTS in cells in presence of CPT. chicken DT40 Tdp1-/-;hTDP1 cells + 20 nM CPT, ATP luminescence, 48 h. Potency, µM (series often up to 46.2 µM), without a hit: at the highest dose activity change, negative = growth inhibition, hits mostly inhibitors. actives 12% (n = 420,000); note: potency is the fitted concentration of half-maximal effect; nearly all actives have a fitted effect of over 55% in size
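Cell growth measured by CellTiter-Glo luminescence after a minimum 48 h, 37 C compound exposure with 20 nM CPT in Tdp1-knockout DT40 cells stably expressing hTDP1, seeded 400/well; qHTS titration format.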
IL-1B inflam inh = qHTS for Inhibitors of Inflammasome Signaling: IL-1-beta AlphaLISA Primary Screen | THP-1 LPS/ATP IL-1B secretion, AlphaLISA, 16 h; stronger effect = lower value | activity change, % at 57.5 µM | actives 4.7% (n = 360,000) | AID 743279, 2014; in the data active = activity change below about -50%; inconclusive = mostly about -30% to -49%
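THP-1 cells pretreated 1 hr with compounds (up to 57.5 uM final), then stimulated with LPS (250 ng/mL final) plus ATP (1.25 mM final); secreted IL-1B measured by AlphaLISA after 16 hr, decreased signal indicating inhibition.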
ELG1 repair inh = qHTS screen for small molecules that inhibit ELG1-dependent DNA repair in human embryonic kidney (HEK293T) cells expressing luciferase-tagged ELG1 | HEK293T ELG1-luciferase reporter, luminescence, 16 h; DNA damage induced by 5-fluorouridine | AID 504467, 2011 | Potency, µM (top dose mostly 46.1 µM), inactives show at the highest dose activity change, negative = inhibition, actives largely listed as inhibitors | actives 2.3% (n = 330,000); note: potency is the fitted concentration of half-maximal effect; nearly all actives have a fitted effect of over 55% in size
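DMSO vehicle served as the neutral condition. Each well held 2,000 cells given 5-fluorouridine plus compound; after 16 hr at 37 °C/5% CO2, ONE-Glo was added and luciferase measured 30 min later.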
HT1080 IDH1KD tx = qHTS for induction of synthetic lethality in tumor cells producing 2HG: qHTS for the HT-1080-IDH1KD cell line; HT-1080 IDH1 knockdown viability, ATP luminescence, 48 h; Potency, µM (doses to about 46.1 µM), without a hit: at the top dose activity, negative = toxicity, hits mostly cytotoxic; actives 2% (n = 360,000); AID 686971, 2013;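 note: potency is the fitted concentration of half-maximal effect; 0% = DMSO wells and -100% = cell-free medium wells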
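In this qHTS, HT-1080 cells depleted of IDH1 are exposed for 48 h at 37 °C to compound titrations. Toxicity is scored from CellTiter-Glo luminescence, with DMSO as full viability and medium alone as none.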
Starred values were filed as active, the others as inactive; [ ] = dose if it differs, or a comment. Unless noted, calls come from the whole dose curve; as a rule, active = well fitted curve in the direction sought with a large enough effect; inconclusive = small, poorly fitted or top-dose-only effect, or another doubt; inactive = no such curve, though single readings can be large; an effect the other way counts as inactive or inconclusive. Unless noted, % is set by controls: 0 for no effect and ±100 for the full control effect.

For O=C(Cn1c(=O)n(Cc2ccc(C(=O)NCc3ccccc3Cl)cc2)c(=O)c2ccccc21)Nc1ccc(F)c(Cl)c1 the results were TDP1 cell noCPT -29% and DT40 TDP1 CPT -18%.
COc1ccc(CCNC(=O)CSc2ncc(C(=O)Nc3ccccc3)c(=O)n2C)cc1 was read as HT1080NT lethal -21%, TDP1 cell noCPT inconclusive, DT40 TDP1 CPT inconclusive, IL-1B inflam inh 24, ELG1 repair inh 4% and HT1080 IDH1KD tx -3%.
CCOC(=O)c1c(NC(=O)CCS(=O)(=O)c2ccccc2)sc2c1CCN(C(C)C)C2 was read as HT1080NT lethal 10%, TDP1 cell noCPT 4.1µM*, DT40 TDP1 CPT 4.1µM*, IL-1B inflam inh -80*, ELG1 repair inh 17% and HT1080 IDH1KD tx 11%.
For O=C(N/N=C/c1ccc(F)cc1)c1cc(-c2ccc3c(c2)OCO3)n[nH]1 the results were HT1080NT lethal inconclusive, TDP1 cell noCPT 23µM*, DT40 TDP1 CPT 15%, IL-1B inflam inh -11, ELG1 repair inh 6% and HT1080 IDH1KD tx inconclusive.
For COC(=O)c1c(NC(=O)C2COc3ccccc3O2)sc2c1CCN(C(=O)OC)C2 (stereo not given) the results were HT1080NT lethal 7%, TDP1 cell noCPT 21µM*, DT40 TDP1 CPT 16µM*, IL-1B inflam inh inconclusive and HT1080 IDH1KD tx 7%.
`CN1CCN(C(=O)C2Cc3c(-c4cccc(F)c4)ccnc3O2)CC1` (stereo not given) gave HT1080NT lethal 14%, TDP1 cell noCPT -9%, DT40 TDP1 CPT -18%, IL-1B inflam inh 10 and HT1080 IDH1KD tx 7%.
For COc1ccc(N2CCN(CCC(N)=O)CC2)cc1 the results were HT1080NT lethal 6%, TDP1 cell noCPT -2%, DT40 TDP1 CPT 2%, IL-1B inflam inh 3, ELG1 repair inh 5% and HT1080 IDH1KD tx 0%[9.24 µM].
For O=c1c(O)c(-c2ccc(O)cc2)oc2ccc(O)cc12 the results were TDP1 cell noCPT 13µM* and DT40 TDP1 CPT 13µM*.
Screening CC[C@@H]1C/C=C\Cc2ccccc2[C@H](C(=O)C[C@@H](O)CC(C)=O)OC1=O returned HT1080NT lethal -2%, TDP1 cell noCPT inconclusive, DT40 TDP1 CPT 13µM*, IL-1B inflam inh 61, ELG1 repair inh -7% and HT1080 IDH1KD tx 5%.
Cc1ccc(NC(=O)Cn2c(=O)n(CCC(=O)NCCc3ccccc3)c(=O)c3ccccc32)cc1 was read as TDP1 cell noCPT -10% and DT40 TDP1 CPT -11%.
Screening CCOc1ccc2nc(NC3=NC(c4ccc(OC)cc4)CC(=O)N3)nc(C)c2c1 (stereo not given) returned HT1080NT lethal inconclusive, TDP1 cell noCPT 21µM*, DT40 TDP1 CPT 23µM*, IL-1B inflam inh -103*, ELG1 repair inh inconclusive and HT1080 IDH1KD tx inconclusive.
Screening CC(C)=CCc1c(O)cc2c(=O)c3ccc(O)cc3oc2c1O returned HT1080NT lethal 3%, TDP1 cell noCPT inconclusive, DT40 TDP1 CPT -16%, IL-1B inflam inh 13 and HT1080 IDH1KD tx 3%.
`O=C1C(Cl)=C(O)C2(Cl)C(Cl)=C(Cl)C12Cl` (stereo not given) gave HT1080NT lethal 2%, TDP1 cell noCPT -14%, DT40 TDP1 CPT -7%, IL-1B inflam inh 7 and HT1080 IDH1KD tx 6%.
For O=C1OC[C@H]2CCCN2C(=O)[C@@H](CC(=O)N(CCO)Cc2ccccc2)C/C=C\C[C@H]1Cc1ccc(F)cc1 the results were HT1080NT lethal 2%, TDP1 cell noCPT 18µM*, DT40 TDP1 CPT 13µM*, IL-1B inflam inh -23, ELG1 repair inh -29% and HT1080 IDH1KD tx -4%.
